Inconclusive results are not listed. Active and inactive are the calls of the source. Unless noted, calls come from the whole dose curve; as a rule, active = well fitted curve in the direction sought with a large enough effect in the repeat runs; inconclusive = weak or mixed curves; inactive = no such curve, though single readings can be large; an effect the other way counts as inactive or inconclusive.
Assays:
[1] = qHTS assay for small molecules that induce genotoxicity in human embryonic kidney cells expressing luciferase-tagged ATAD5 (AID 651632); note: nearly all actives have a fitted effect of over 15% in size
Method in brief: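 Test compounds were delivered by pin tool onto HEK293T reporter cells (2,000/well) expressing ATAD5 fused to luciferase. After 16 hr at 37C, 5% CO2, Amplite was added for 30 min at room temperature and luminescence was measured.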

[2] = qHTS assay to test for compound auto fluorescence at 590 nm (red) in HepG2 cells (AID 720674)
Method in brief: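 1 hr compound incubation on HepG2 cells, 37 C, 5% CO2; plate read ex 540 nm / em 590 nm; intensities reported as Rose Bengal sodium equivalents.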

[3] = qHTS assay to test for compound auto fluorescence at 535 nm (green) in HepG2 cells (AID 720675)
[4] = qHTS assay to test for compound auto fluorescence at 460 nm (blue) in HEK293 cells (AID 720678)
Method in brief: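 Blue read-out at excitation 405 nm and emission 460 nm follows overnight compound exposure of HEK293 cells at 37C in 5% CO2. Activity is given as auto fluorescence equivalency to triamterene.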

[5] = qHTS assay to test for compound auto fluorescence at 590 nm (red) in HEK293 cells (AID 720679)
Method in brief: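 Red channel, Ex/Em 540/590nm; signal expressed as equivalency to Rose Bengal sodium. HEK293, 2,000 cells/well, 10% dialyzed FBS; 23 nL compound pinned after 4-5 hr attachment; overnight 37C/5% CO2 before reading.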

[6] = qHTS assay to test for compound auto fluorescence at 535 nm (green) in HEK293 cells (AID 720680)
[7] = qHTS assay to test for compound auto fluorescence at 460 nm (blue) in HEK293 cell free culture (AID 720681)
Method in brief: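 Blue fluorescence (Ex 405/Em 460 nm, triamterene-equivalent) was read immediately after pin transfer of compound or DMSO into medium (DMEM, 10% FBS) without cells.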

[8] = qHTS assay to test for compound auto fluorescence at 535 nm (green) in HEK293 cell free culture (AID 720682)
Method in brief: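 Intrinsic compound fluorescence is measured in culture medium containing 10% FBS, with excitation at 485 nm and detection at 535 nm, referenced to fluorescein.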

[9] = qHTS assay to test for compound auto fluorescence at 590 nm (red) in HepG2 cell free culture (AID 720684)
Method in brief: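 Cell-free; medium MEM + 10% FBS; compound or DMSO added by pintool; read Ex 540/Em 590 nm; Rose Bengal sodium as red reference fluorophore.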

[10] = qHTS assay to test for compound auto fluorescence at 535 nm (green) in HepG2 cell free culture (AID 720686)
[11] = qHTS assay to test for compound auto fluorescence at 460 nm (blue) in HepG2 cells (AID 720687)
Method in brief: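 Blue-channel autofluorescence (Ex/Em 405/460 nm, triamterene-equivalent) was measured after 1 hr compound exposure at 37 C, 5% CO2. Cells were HepG2, plated overnight at 37 C in MEM plus 10% FBS.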

[12] = qHTS assay for identifying genotoxic compounds that show differential cytotoxicity against isogenic chicken DT40 cell lines with known DNA damage response pathways - Rad54/Ku70 mutant cell line (AID 743015); note: nearly all actives have a fitted effect of over 60% in size; note: potency is the fitted concentration of half-maximal effect
[13] = target: Thyrotropin receptor (Homo sapiens) (UniProt P16473); assay: qHTS assay to identify small molecule agonists of the thyroid stimulating hormone receptor (TSHR) signaling pathway (AID 1224843; calls by dose curve; note: nearly all actives have a fitted effect of over 45% in size; note: potency is the fitted concentration of half-maximal effect)
Method in brief: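 Agonist activity read as cAMP rise via d2/cryptate HTRF competition, 1 h room-temperature detection, in HEK293 cells expressing TSHR. Fifteen-point titrations, each run in triplicate, with a 30 min room-temperature incubation beforehand.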

[14] = qHTS RealTime-Glo MT Cell Viability Assay in HEK293 cells - 8 hour (AID 1224887); note: nearly all actives have a fitted effect of over 50% in size; note: potency is the fitted concentration of half-maximal effect; for activity change, negative = cytotoxicity: top concentration of the series differs between compounds
Method in brief: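 Measured as luminescence from the same continuously cultured HEK293 wells at successive time points (0, 8, 16, 24, 32, 40 h) after compound addition. Reagent present from seeding; dosing at 5 h; incubation 37 C.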

[15] = target: Estrogen receptor (Homo sapiens) (UniProt P03372); assay: qHTS assay to identify small molecule antagonists of the estrogen receptor alpha (ER-alpha) signaling pathway using the BG1 cell line in the presence of 0.1 nM 17-beta-estradiol (AID 1259244); note: nearly all actives have a fitted effect of over 50% in size; note: potency is the fitted concentration of half-maximal effect
Method in brief: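 Seeding of stripped-serum-adapted VM7Luc4E2 cells, 24 h attachment, compound transfer, then 0.1 nM final 17beta-estradiol; after 22 h incubation, ONE-Glo reagent and luminescence reading.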

[16] = target: Estrogen receptor beta (Homo sapiens) (UniProt Q92731); assay: qHTS assay to identify small molecule agonists of the estrogen receptor beta (ER-beta) signaling pathway (AID 1259377; active = well fitted activation curve with a large enough effect in the signal ratio in the repeat runs, not every such curve was filed as active; the % refers to the signal ratio)
Method in brief: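 Measured by fluorescence intensity from a B/G FRET beta-lactamase substrate (2 h, room temperature) in ER-beta-UAS-bla HEK293T cells treated with DMSO-dissolved compounds for 16 hr at 37C and 5% CO2.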

[17] = target: Thyrotropin-releasing hormone receptor (Homo sapiens) (UniProt P34981); assay: qHTS assay to identify small molecule antagonists of the thyrotropin-releasing hormone receptor (TRHR) signaling pathway (AID 1346877; active = well fitted inhibition curve with a large enough effect in the repeat runs, not every such curve was filed as active; note: series mostly up to about 51 µM)
Method in brief: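 Human TRHR in HEK293 cells; inhibition of the intracellular calcium rise triggered by 1 nM TRH was followed by fluorescence over 3 min. Compounds were run at 15 concentrations, three replicates each.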

[18] = qHTS assay to identify small molecule antagonists of the estrogen related receptor signaling pathway with the pleiotropic PPARgamma coactivator (PGC) from Tox21 10K library (AID 1224841; call rule not given here; note: actives are mostly falling curves and most rising ones were filed inactive; nearly all actives have a fitted effect of over 50% in size; note: potency is the fitted concentration of half-maximal effect; for activity, negative = inhibition: series mostly up to about 92 µM)
Method in brief: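 In the PGC/ERR line, DMSO solutions of test chemicals are pin-delivered to 2,000 cells/well six hours after dispensing. Following eighteen hours' incubation, One-Glo reagent is added and luminescence recorded.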

[19] = qHTS assay to identify small molecule antagonists of the estrogen related receptor (ERR) signaling pathway from Tox21 library (AID 1224848); note: nearly all actives have a fitted effect of over 50% in size; note: potency is the fitted concentration of half-maximal effect
Method in brief: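 Luciferase luminescence (ONE-Glo, 30 min room temperature) was the read-out. Cells of the NTP-supplied ERR line, 2,000 per well, were given 6 h at 37 C before compound addition in DMSO and 18 h exposure at 37 C.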

[20] = qHTS assay to identify small molecule agonists of H2AX - cell viability counter screen (AID 1224847; calls by dose curve; note: nearly all actives have a fitted effect of over 30% in size; note: potency is the fitted concentration of half-maximal effect; for activity change, negative = cytotoxicity: top concentration of the series differs between compounds)
Method in brief: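 Viability of CHO-K1 (wild type) cells after 3 hr compound exposure was measured by CellTiter-Glo luminescence.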
% is set by controls: 0 for no effect and ±100 for the full control effect.

Chain of Estrogen receptor beta (Homo sapiens) (Q92731 whole entry, looked up): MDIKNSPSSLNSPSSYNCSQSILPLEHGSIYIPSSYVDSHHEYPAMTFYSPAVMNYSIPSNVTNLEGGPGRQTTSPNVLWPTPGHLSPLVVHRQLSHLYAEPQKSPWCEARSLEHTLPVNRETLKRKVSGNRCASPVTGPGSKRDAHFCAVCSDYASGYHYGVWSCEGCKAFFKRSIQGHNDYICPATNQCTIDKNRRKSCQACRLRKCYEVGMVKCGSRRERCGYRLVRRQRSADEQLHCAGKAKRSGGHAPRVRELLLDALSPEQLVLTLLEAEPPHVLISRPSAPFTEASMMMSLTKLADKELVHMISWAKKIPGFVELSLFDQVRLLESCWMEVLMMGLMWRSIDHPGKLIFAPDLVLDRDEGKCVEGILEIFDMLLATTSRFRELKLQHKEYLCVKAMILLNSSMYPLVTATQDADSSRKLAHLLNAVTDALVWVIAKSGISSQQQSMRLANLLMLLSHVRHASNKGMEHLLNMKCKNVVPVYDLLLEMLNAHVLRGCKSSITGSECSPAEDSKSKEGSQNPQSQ
Chain of Estrogen receptor (Homo sapiens) (P03372 whole entry, looked up): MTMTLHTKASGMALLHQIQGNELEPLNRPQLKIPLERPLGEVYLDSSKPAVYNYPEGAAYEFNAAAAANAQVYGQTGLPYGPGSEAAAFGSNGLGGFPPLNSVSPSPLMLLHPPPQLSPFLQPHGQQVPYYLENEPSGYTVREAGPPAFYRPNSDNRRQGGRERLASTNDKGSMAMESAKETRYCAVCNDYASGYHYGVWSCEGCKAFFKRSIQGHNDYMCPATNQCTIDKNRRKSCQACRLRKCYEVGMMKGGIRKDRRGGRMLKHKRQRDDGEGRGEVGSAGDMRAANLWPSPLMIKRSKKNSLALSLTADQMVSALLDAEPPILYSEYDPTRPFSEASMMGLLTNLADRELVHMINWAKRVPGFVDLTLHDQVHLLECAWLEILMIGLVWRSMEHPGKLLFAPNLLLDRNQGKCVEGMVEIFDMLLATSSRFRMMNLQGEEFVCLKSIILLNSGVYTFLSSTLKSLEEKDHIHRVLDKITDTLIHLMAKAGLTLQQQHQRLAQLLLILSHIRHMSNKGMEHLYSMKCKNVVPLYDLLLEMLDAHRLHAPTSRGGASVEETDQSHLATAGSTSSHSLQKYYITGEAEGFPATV
Chain of Thyrotropin-releasing hormone receptor (Homo sapiens) (P34981 whole entry, looked up): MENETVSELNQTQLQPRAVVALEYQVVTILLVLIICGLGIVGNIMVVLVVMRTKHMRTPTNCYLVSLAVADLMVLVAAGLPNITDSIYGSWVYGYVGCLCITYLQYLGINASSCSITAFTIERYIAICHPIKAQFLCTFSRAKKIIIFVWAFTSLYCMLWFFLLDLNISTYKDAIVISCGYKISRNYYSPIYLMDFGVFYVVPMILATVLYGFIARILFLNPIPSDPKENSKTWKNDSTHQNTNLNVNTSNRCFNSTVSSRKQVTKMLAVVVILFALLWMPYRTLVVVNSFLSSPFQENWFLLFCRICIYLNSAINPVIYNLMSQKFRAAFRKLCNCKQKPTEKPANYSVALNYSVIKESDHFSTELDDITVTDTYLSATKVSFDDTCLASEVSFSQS
Chain of Thyrotropin receptor (Homo sapiens) (P16473 whole entry, looked up): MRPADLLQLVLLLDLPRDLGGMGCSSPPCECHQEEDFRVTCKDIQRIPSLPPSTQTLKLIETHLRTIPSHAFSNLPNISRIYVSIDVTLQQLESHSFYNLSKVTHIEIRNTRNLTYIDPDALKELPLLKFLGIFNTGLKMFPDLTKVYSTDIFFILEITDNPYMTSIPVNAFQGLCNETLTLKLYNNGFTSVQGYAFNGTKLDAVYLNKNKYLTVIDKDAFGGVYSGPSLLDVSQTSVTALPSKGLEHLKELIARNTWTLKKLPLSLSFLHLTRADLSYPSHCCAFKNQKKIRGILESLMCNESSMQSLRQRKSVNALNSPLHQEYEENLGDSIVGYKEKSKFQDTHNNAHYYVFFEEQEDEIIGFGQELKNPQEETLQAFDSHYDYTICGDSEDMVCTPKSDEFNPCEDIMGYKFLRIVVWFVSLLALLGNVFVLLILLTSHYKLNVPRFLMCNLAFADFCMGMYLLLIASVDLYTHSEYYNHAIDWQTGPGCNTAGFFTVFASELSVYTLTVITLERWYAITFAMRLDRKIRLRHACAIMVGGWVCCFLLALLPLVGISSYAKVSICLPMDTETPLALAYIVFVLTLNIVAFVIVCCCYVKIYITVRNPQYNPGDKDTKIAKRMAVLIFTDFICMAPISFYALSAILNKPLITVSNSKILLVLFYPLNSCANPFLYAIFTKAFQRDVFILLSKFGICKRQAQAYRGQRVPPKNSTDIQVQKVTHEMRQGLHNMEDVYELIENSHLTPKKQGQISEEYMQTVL

O=C1C(I)=CC(=C(c2cc(I)c(O)c(I)c2)c2ccccc2C(=O)O)C=C1I
inactive: Potency [1] | outcome [2] | Potency [3] | Potency [4] | outcome [5] | Potency [6] | Potency [7] | Potency [8] | outcome [9] | Potency [10] | Potency [11] | Potency [12] | Potency [13] | Potency [14] | Potency [15]

ClC(Cl)=C(c1ccc(Cl)cc1)c1ccccc1Cl
inactive: Potency [13] | Potency [15] | outcome [16] | outcome [17]

O=C(Nc1ccccc1-c1ccc(Cl)cc1)c1cccnc1Cl
inactive: Potency [1] | outcome [2] | Potency [4] | outcome [5] | Potency [6] | Potency [7] | Potency [8] | outcome [9] | Potency [10] | Potency [11] | outcome [16] | outcome [17]
active: Potency [12] 66.7 µM | Potency [18] 64.8 µM | Potency [19] 32.5 µM

Oc1c(I)cc(I)cc1I
active: Potency [18] 61.1 µM
inactive: Potency [13] | Potency [14]

CO/C=C(/C(=O)OC)c1ccccc1Oc1cc(Oc2ccccc2C#N)ncn1
inactive: Potency [1] | outcome [2] | Potency [3] | Potency [4] | outcome [5] | Potency [6] | Potency [7] | Potency [8] | outcome [9] | Potency [10] | Potency [11] | outcome [17]
active: Potency [12] 0.312 µM | Potency [18] 16.4 µM | Potency [20] 0.678 µM | Potency [19] 2.06 µM | Potency [15] 5.18 µM

N#Cc1cc([N+](=O)[O-])ccc1N
inactive: Potency [13] | Potency [19] | Potency [14] | Potency [15] | outcome [16] | outcome [17]

O=C(c1ccccc1)C(Cl)Cl
active: Potency [18] 68.6 µM
inactive: Potency [15] | outcome [16] | outcome [17]

ClC1=C(Cl)[C@]2(Cl)[C@@H]3[C@@H](Cl)[C@H]4O[C@H]4[C@@H]3C1(Cl)C2(Cl)Cl
active: Potency [12] 61.1 µM | Potency [20] 113 µM
inactive: Potency [1] | outcome [2] | Potency [3] | Potency [4] | outcome [5] | Potency [8] | outcome [9] | Potency [11] | Potency [18] | outcome [16]

C[C@]12CC[C@@H](O)C[C@@H]1CC[C@@H]1[C@@H]2CC[C@]2(C)C(=O)CC[C@@H]12
active: Potency [20] 101 µM

Cc1ccc2nc3sc(=O)sc3nc2c1
inactive: activation [13] -7.09% [at 19 µM] | activity change, negative = cytotoxicity [20] 0.633% [at 31.6 µM] | activity change, negative = cytotoxicity [14] 4.11% [at 15.8 µM] | activity change, negative = inhibition [15] -0.302% [at 19 µM] | activity, negative = inhibition [17] 3.17% [at 10.5 µM]

Nc1ccc([N+](=O)[O-])cc1
active: Potency [12] 14.1 µM | Potency [20] 101 µM | Potency [19] 7.7 µM | Potency [14] 21.9 µM
inactive: outcome [2] | Potency [3] | Potency [4] | outcome [5] | Potency [6] | Potency [7] | Potency [8] | outcome [9] | Potency [10] | Potency [11] | Potency [18]

O=[N+]([O-])c1c(Cl)c(Cl)cc(Cl)c1Cl
inactive: Potency [1] | outcome [2] | Potency [3] | Potency [4] | outcome [5] | Potency [6] | Potency [7] | Potency [8] | outcome [9] | Potency [11] | Potency [19] | Potency [15]

CC(c1ccccc1)(c1ccc(O)cc1)c1ccc(O)cc1
inactive: Potency [15] | outcome [16] | outcome [17]
active: Potency [18] 34.4 µM | Potency [13] 15.4 µM | Potency [19] 61.1 µM

COc1ccc(C(c2ccc(OC)cc2)C(Cl)(Cl)Cl)cc1
active: Potency [12] 39.2 µM | Potency [18] 8.58 µM | Potency [20] 50.2 µM | Potency [19] 30.5 µM
inactive: Potency [1] | outcome [2] | Potency [3] | outcome [5] | Potency [6] | Potency [7] | Potency [8] | outcome [9] | Potency [10] | Potency [11] | outcome [17]

CCN(CC)C(=O)Cl
inactive: Potency [18] | Potency [13] | Potency [20] | Potency [19] | Potency [14] | Potency [15] | outcome [16] | outcome [17]

Cc1cc(C(C)(C)c2ccc(O)c(C)c2)ccc1O
inactive: Potency [1] | outcome [2] | Potency [4] | outcome [5] | Potency [6] | Potency [7] | Potency [8] | outcome [9] | Potency [10] | Potency [11]
active: Potency [18] 9.23 µM | Potency [13] 46.2 µM | Potency [20] 108 µM | Potency [19] 26 µM | Potency [14] 23.4 µM

Reference: PubChem BioAssay (Tox21)
